# In PubChem BioAssay AID652042 (Broad Institute, 2013):
# The campaign covered roughly 1,100 compounds. About 350 (32%) were called active. Only a sample is shown. Results with a measured potency or affinity are listed apart. A number with no mark means an inactive call. The rule behind the calls is not given here.
# Assay: viability loss in CEM21 cells – cell-based, CellTiter-Glo luminescence, cherry-picked, cytotoxicity control for viral fusion inhibitor project, dose response (AID 652042)
# Details: CellTiter-Glo ATP luminescence, 24 h; series mostly up to 35 µM; activity change, negative = cytotoxicity: at the top concentration
row,Structure (SMILES),"activity change, negative = cytotoxicity"
1,CCc1ccc([C@H]2[C@@H]3C(=O)C[C@@H]4C(=O)N(Cc5ccccc5)C(=O)[C@@H]4[C@@H]3CN2S(=O)(=O)c2ccc(C)cc2)cc1,-8.07%
2,CC(=O)c1c(O)cc2c3c1OC(C)(C)C1CCC(C)(CC31)O2 (stereo unspecified),-10.6%
3,Cc1nc2ccccc2n1CC(=O)NCc1ccccc1,-8.14%
4,CCS(=O)(=O)N1Cc2ccccc2CC1C(=O)NC(C)C12CC3CC(CC(C3)C1)C2 (stereo unspecified),-11.2%
5,CCOC(=O)[C@@H]1[C@H]2COc3ccc(Br)cc3[C@@H]2N2C(=O)N(c3ccc(F)cc3)C(=O)[C@@]12C,-19.4%
6,CCOC(=O)[C@@H]1[C@H]2COc3cc(OC)ccc3[C@H]2N2C(=O)N(c3cccc(F)c3)C(=O)[C@@]12C,-1.64%
7,O=C(C[C@@H]1C[C@H]2c3cc(NC(=O)Nc4ccccc4)ccc3O[C@H]2[C@H](CO)O1)NCc1cccnc1,-0.189%
8,Cc1ccc(S(=O)(=O)N2CCN(S(=O)(=O)c3ccc(C)cc3)C2c2ccccc2)cc1,-6.37%
9,c1ccc(CSc2nnc([C@@H]3CCCN3)o2)cc1,-2.9%
10,O=C(C1CCCCC1)N1CCCC(c2nc3c(nnn3Cc3ccccc3)c(=O)[nH]2)C1 (stereo unspecified),-0.473%
11,CCN(C[C@H]1N[C@@](C)(C(=O)OC)[C@H]2C(=O)N(Cc3ccccc3)C(=O)[C@@H]12)S(=O)(=O)c1ccc(C)cc1,-0.762%
12,CCN(C[C@H]1N[C@@](CC)(C(=O)OC)[C@H]2C(=O)N(Cc3ccccc3)C(=O)[C@@H]12)S(=O)(=O)c1ccc(C)cc1,-12.5%
13,O=C(c1ccc(Cl)cc1)N1CCCCC(Sc2nnc(-c3ccc4c(c3)OCO4)o2)C1=O (stereo unspecified),-2.73%
14,Cc1cc(C)c(S(=O)(=O)N2CCN=C2c2ccccc2)cc1C,-9.27%
15,c1ccc2c(N3CCCCC3)ncnc2c1,-7.9%
16,CC(C)[C@H](CN(N=O)[C@@H](Cc1ccccc1)CN(C)N=O)N(CCc1ccccc1)N=O,-21.7%
17,Cc1ccccc1-n1c(=O)c2ccccc2n2cnnc12,2.85%
18,COc1ccc(NC(=O)C(=O)NCC2CCCN2S(=O)(=O)c2cccs2)cc1 (stereo unspecified),-23.2%
19,COc1ccc(C(=O)NCCc2ccc(Cl)cc2)cc1S(=O)(=O)N1CCCCC1C (stereo unspecified),-24%

row,Structure (SMILES),"activity change, negative = cytotoxicity"
1,O=C(CN(c1cc(C(F)(F)F)ccc1Cl)S(=O)(=O)c1ccccc1)NCc1cccnc1,-6.14%
2,CC(C)(C)N1C(=O)[C@H]2[C@@H](c3ccc(Br)cc3)N3C(=O)N(c4ccccc4)C(=O)[C@@]3(C)[C@H]2C1=O,-1.59%
3,COc1ccc(Nc2ncc(C(=O)N3CCN(c4ccc(F)cc4)CC3)c3ccccc23)cc1,-15.8%
4,CO[C@H]1CN(C)C(=O)c2cc(NC(=O)c3ccc(F)cc3)ccc2OC[C@H](C)N(C(=O)CN(C)C)C[C@@H]1C,-4.43%
5,COc1ccccc1OCC(=O)c1[nH]c(C)c(C(C)=O)c1C,-10.2%
6,Cc1cccc2cc3c(N)c(C#N)sc3nc12,-1.38%
7,O=C1CCCc2c1[nH]c1ccc(Cl)cc21,6.7% [at 16 µM]
8,O=C(NNS(=O)(=O)c1ccc(F)cc1F)C1Cc2c(ccc3ccccc23)O1 (stereo unspecified),-1.4%
9,Cc1ccc(S(=O)(=O)N(C)C[C@H]2Oc3cc(-c4cccc(F)c4)ccc3S(=O)(=O)N([C@H](C)CO)C[C@H]2C)cc1,-24.6%
10,COc1ccc(S(=O)(=O)Nc2ccc3c(c2)CC(=O)N([C@@H](C)CO)C[C@H](C)[C@H](CN(C)S(=O)(=O)c2ccc(C)cc2)O3)cc1,-4.93%
11,C[C@@H]1CN([C@H](C)CO)C(=O)c2cc(NC(=O)Nc3ccccc3)ccc2O[C@@H]1CN(C)S(=O)(=O)c1ccccc1,-5%
12,C[C@@H]1CN([C@@H](C)CO)S(=O)(=O)c2ccc(-c3ccccc3)cc2O[C@H]1CN(C)S(C)(=O)=O,-14.9%
13,COc1ccc([C@@H]2[C@@H]3C(=O)N(C(C)(C)C)C(=O)[C@@H]3[C@]3(CC(C)C)C(=O)N(c4cccc(Br)c4)C(=O)N23)cc1,1.72%
14,COc1ccc(Cn2nnnc2C(c2cc3cccc(C)c3[nH]c2=O)N2CCOCC2)cc1 (stereo unspecified),-2.74%
15,COc1ccc(C(C(=O)NC2CCCC2)N(C(=O)c2ccoc2C)c2ccc(C)cc2)cc1 (stereo unspecified),-24%
16,O=C(NCc1ccco1)c1ccc(Cn2c(=O)c3ccccc3n(Cc3cccc(F)c3)c2=O)cc1,3.08%
17,CCC(=O)N(C)C(c1ccccc1Cl)c1nnnn1-c1c(C)cccc1C (stereo unspecified),-15.6%
18,CCCCCCOc1ccc(OC(=O)c2ccncc2)cc1,-12.3%
19,O=C(Nc1ccc(CN2CCS(=O)(=O)CC2)cc1)c1ccc(C(F)(F)F)cc1,-21.8%

row,Structure (SMILES),"activity change, negative = cytotoxicity"
1,C[C@@H]1CNC(=O)c2c(C(=O)N(C)Cc3ccccc3)ncn21,-18.7%
2,O=C1[C@H]2[C@@H](C3CC3)N3C(=O)CN(CC4CC4)C(=O)[C@@]3(Cc3ccccc3)[C@H]2C(=O)N1c1ccccc1,0.041%
3,CC1(C(=O)N/N=C/c2cc3c(cc2Br)OCO3)CC1(Br)Br (stereo unspecified),-5.08%
4,CC1(C(=O)N/N=C/c2ccc3c(c2)OCO3)CC1(Br)Br (stereo unspecified),1.88%
5,Cc1ccsc1/C=N/Nc1cccc(C(=O)O)c1,-7.18%
6,COc1cc(/C=N/NS(=O)(=O)c2ccc(C)cc2)ccc1OCc1ccc(C(=O)O)cc1,4.25%
7,CCCn1c(=S)[nH]c2cc(C(=O)N3CCCC(C(=O)OCC)C3)ccc2c1=O (stereo unspecified),-16.8%
8,Cc1cc(C(=O)CN2C(=O)c3ccccc3S2(=O)=O)c(C)n1CC1CCCO1 (stereo unspecified),7.48%
9,O=C(NC1=NCCS1)C1COc2ccccc2O1 (stereo unspecified),-11.6%
10,COC(=O)c1ccc(NC(=O)c2ccc(CN3CCOCC3)cc2)cc1,-6.47%
11,O=C(Nc1ccc(S(=O)(=O)N2CCCC2)cc1)c1ccc(CN2CCOCC2)cc1,-13.1%
12,O=S(=O)(c1ccc(Cl)cc1)N1CCCN(c2nc3ccc(Cl)cc3s2)CC1,-15.6%
13,O=C(CC1C(=O)NCCN1Cc1cccc(F)c1)NC1CCCCC1 (stereo unspecified),0.283%
14,CC(C)(C)c1ccc(OCCC(=O)Nc2cccc(S(=O)(=O)N3CCOCC3)c2)cc1,-11.4%
15,COc1ccc(NC(=O)Nc2ccc3c(c2)N(C)C(=O)CS3)cc1Cl,-20.2%
16,CCOc1ccccc1N(C(=O)CNC(=O)c1ccco1)C(C(=O)NC1CCCC1)c1cccnc1 (stereo unspecified),-6.89%
17,CCOc1ccc(S(=O)(=O)NCc2ccncc2)cc1,-16.8%
18,O=C(C[C@@H]1C[C@H]2c3cc(NC(=O)C4CCOCC4)ccc3O[C@H]2[C@H](CO)O1)NCc1ccccc1F,-1.23%
